# Laboratory results reported in PubChem BioAssay (NCI).
# The panel holds about 79,000 compounds, 15% with a hit somewhere; the sample as a whole holds those more often. Unmarked numbers belong to inactive results. Activity calls are given as the source filed them. Cut-off read from the data, not from the text of the source: active = growth inhibition above about 70%; inactive = the rest.
# Test: NCI Yeast Anticancer Drug Screen. Data for the bub3 strain (AID 167)
# Settings: S. cerevisiae bub3 mutant strain, at 50.0 µM, stronger effect = higher value
# How it was run: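 Growth of a checkpoint-deficient yeast mutant is measured after compound exposure. Values represent inhibition relative to vehicle.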
row,Structure (SMILES),growth inhibition
1,O=C(Cc1ccccc1)c1c[nH]c2c(O)ccc(O)c12,-13.9%
2,CCCCCC(CN(C)C)C(O)CCc1ccc(Cl)c(Cl)c1 (configuration not stated),80.5% (active)
3,Cc1cccc(C(C)C)c1NC(=O)/C(Cc1c([N+](=O)[O-])cccc1[N+](=O)[O-])=N/NC(=O)CC#N,-23.2%
4,CC1c2c(cc(=O)n(C)c2O)C(=O)N1C (configuration not stated),-9%
5,CN(C)c1ccc(/C=C/C=C(/C#N)c2ccccc2)cc1,24.3%
6,Cc1nc(-c2nc(C)c(C(=O)NNC(=O)C[n+]3ccccc3)s2)sc1C(=O)NNC(=O)C[n+]1ccccc1,0.2%
7,C/C(=N/NC(=S)N1CCCCCC1)c1ccccc1O,-12.8%
8,CCCCCCC(=O)c1ccco1,-1.75%
9,NC1CCCCC1N.O=NN1CCCCCC1(P(=O)([O-])[O-])P(=O)([O-])[O-].[Na+].[Pt+2],-12.6%
10,NNC(=O)C1C2C=CC(C2)C1C(=O)NN (configuration not stated),4.15%
11,CCOC(=O)C(=O)c1cn(C)c(=O)n(C)c1=O,0.9%
12,CC(C)(C)OC(=O)NCCNC(=O)OCc1ccccc1,-3.5%
13,O=[N+]([O-])c1ccc(Oc2cccc3ccccc23)c([N+](=O)[O-])c1,29.1%
14,CCOC(=O)C(=O)C(C(=O)OCC)C(C)C(=O)OCC (configuration not stated),6.65%
15,O=C1C2=C(CCCC2)Nc2cccc3ncn1c23,-38.4%
16,CC(C)/C=N/N=C/C(C)C,-13.6%
17,COC(=O)C1CC2(C(=O)OC)CC(C(=O)OC)(CC(C(=O)OC)C2=O)C1=O (configuration not stated),18.5%
18,Cc1nc2ccccc2c(=O)n1/N=C\c1ccc2c(c1)CCC2,23%
19,Nc1cccc(Nc2nc3ccccc3nc2NS(=O)(=O)c2ccccc2)c1,-2.5%
20,BrCCCOc1ccccc1Br,4.2%
21,CNC(=O)Nc1ccc(C(=O)OCC(C)C)cc1,-22.1%
22,C=C(C)CNCC(=C)C,17.9%

# Test: NCI Yeast Anticancer Drug Screen. Data for the mlh1 rad18 strain (AID 175)
# Settings: S. cerevisiae mlh1 rad18 strain growth inhibition; at 50.0 µM; stronger effect = higher value
# How it was run: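 Genetically defined yeast (DNA repair-deficient) exposed to compounds; growth inhibition determined relative to vehicle.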
row,Structure (SMILES),growth inhibition
1,Cn1c(N)c(C(=O)/C=C/c2ccccc2)c(=O)n(C)c1=O,5.8%
2,CCc1c(CBr)c(=O)[nH]c2ccccc12,2.55%
3,CN1CCCC1,-8.2%
4,COc1ccccc1N=Nc1c(O)n(-c2ccccc2C)c(=S)n(-c2ccccc2OC)c1=O,3.2%
5,C=CCC12CC(O)C(O)CC1(OC)OC(c1cc(OC)c(OC)c(OC)c1)C2C (configuration not stated),7.9%
6,Cc1ccccc1NC(=O)CS,33.2%
7,COc1ccc(N=C2[Se]C(=NC(=O)c3ccccc3)N(c3ccc(OC)cc3)C2=Nc2ccc(OC)cc2)cc1,-7.95%
8,Cc1cccnc1NCc1ccccn1,3.35%
9,Cc1csc2c1-n1cccc1C2=O,24.3%
10,CCn1cc(C(=O)O)c(=O)c2ccc(-c3ccncc3)cc21,11.4%
11,Cc1cccc(C(=O)O)c1N,13.4%
12,C/C=C(\C)c1cc(O)c(C)c2c1Oc1cc(O)c(Cl)c(C)c1C(=O)O2,92.5% (active)
13,CCN(CC)c1cc2c(cc1Br)-c1ccccc1C2=O,36%
14,CC1(C)CC(C)(C)CC(O)(C2(O)CC(C)(C)CC(C)(C)C2)C1,9.2%
15,Nc1nc(Br)nc2ncn(C3CC(O)C(CO)O3)c12 (configuration not stated),-4.9%
16,C/C(=N\NC(N)=O)c1sc(-c2nc(C)c(/C(C)=N/NC(N)=O)s2)nc1C,27.5%
17,O=C1c2ccccc2C(=O)N1Cl,-5.75%
18,NC(=O)C(NN=C1c2ccccc2-c2ccccc21)(c1ccccc1)c1ccccc1,18.7%
19,O=C(Cc1ccccc1)c1c[nH]c2c(O)ccc(O)c12,-8.45%
20,CCCCCC(CN(C)C)C(O)CCc1ccc(Cl)c(Cl)c1 (configuration not stated),98.6% (active)

row,Structure (SMILES),growth inhibition
1,Cc1cccc(C(C)C)c1NC(=O)/C(Cc1c([N+](=O)[O-])cccc1[N+](=O)[O-])=N/NC(=O)CC#N,4.8%
2,CC1c2c(cc(=O)n(C)c2O)C(=O)N1C (configuration not stated),-2.85%
3,CN(C)c1ccc(/C=C/C=C(/C#N)c2ccccc2)cc1,2.65%
4,Cc1nc(-c2nc(C)c(C(=O)NNC(=O)C[n+]3ccccc3)s2)sc1C(=O)NNC(=O)C[n+]1ccccc1,14.4%
5,C/C(=N/NC(=S)N1CCCCCC1)c1ccccc1O,34.8%
6,CCCCCCC(=O)c1ccco1,-11.8%
7,NC1CCCCC1N.O=NN1CCCCCC1(P(=O)([O-])[O-])P(=O)([O-])[O-].[Na+].[Pt+2],-10.4%
8,NNC(=O)C1C2C=CC(C2)C1C(=O)NN (configuration not stated),4.2%
9,CCOC(=O)C(=O)c1cn(C)c(=O)n(C)c1=O,10.6%
10,CC(C)(C)OC(=O)NCCNC(=O)OCc1ccccc1,-0.25%
11,O=[N+]([O-])c1ccc(Oc2cccc3ccccc23)c([N+](=O)[O-])c1,38.8%
12,CCOC(=O)C(=O)C(C(=O)OCC)C(C)C(=O)OCC (configuration not stated),-11.2%
13,O=C1C2=C(CCCC2)Nc2cccc3ncn1c23,-40.2%
14,CC(C)/C=N/N=C/C(C)C,-12.8%
15,COC(=O)C1CC2(C(=O)OC)CC(C(=O)OC)(CC(C(=O)OC)C2=O)C1=O (configuration not stated),3.55%
16,Cc1nc2ccccc2c(=O)n1/N=C\c1ccc2c(c1)CCC2,29.1%
17,Nc1cccc(Nc2nc3ccccc3nc2NS(=O)(=O)c2ccccc2)c1,-9.1%
18,BrCCCOc1ccccc1Br,14.2%
19,CNC(=O)Nc1ccc(C(=O)OCC(C)C)cc1,7.45%
20,C=C(C)CNCC(=C)C,21.6%
